Assay [1] is described as follows: small molecules captured by biotinylated probe aFSTL3 – biochemical, small-molecule microarray, fluorescence 635/667, stem cell growth factor project, primary screen (AID 1064).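 Note: measures binding of the biotinylated anti-FSTL3 antibody to printed compounds.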 The note with it: higher = more signal.
Assay [2] in a line: binders from COS7 lysate, DM2A8 probe, primary screen, torsin A project, cell lysate, small-molecule microarray, fluorescence 635/667 (AID 1065). The note with it: higher = more signal, COS7 lysate expressing mutant human TOR1A.
A short description of assay [3]: small molecules captured by biotinylated probe aFGF2 – biochemical, small-molecule microarray, fluorescence 635/667, stem cell growth factor project, primary screen (AID 1067).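 Note: measures binding of biotinylated aFGF2 protein to printed compounds on slides; z-score merges feature fluorescence and signal-to-noise across triplicate slides.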 The following applies: higher = more signal.
Assay [4] in a line: small molecules captured by biotinylated probe aFGF10 – biochemical, small-molecule microarray, fluorescence 635/667, stem cell growth factor project, primary screen (AID 1071).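 Note: score merges 667 nm spot intensity and signal to noise from triplicate slides.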 The note with it: higher = more signal.
In assay [5] the target is Neurogenic locus notch homolog protein 2 (Homo sapiens) (UniProt Q04721). Put plainly: small molecules binding Notch2 protein – biochemical, small-molecule microarray, 635 nm fluorescence, stem cell growth factors, primary screen (AID 1073). The note with it: higher = more signal.
Assay [6] concerns the target Pro-neuregulin-1, membrane-bound isoform (Homo sapiens) (UniProt Q02297). Put plainly: small molecules binding neuregulin-1 protein – biochemical, small-molecule microarray, fluorescence 635/667, psychiatric disease protein project, primary screen (AID 1075).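 Note: score combines 667 nm spot fluorescence with signal to noise.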 The note with it: NRG1 binding, 635 nm fluorescence, higher = more signal.
Assay [7] has as its system Neuregulin-1 EGF-like domain. Put plainly: small molecules binding NRG1 EGF domain – biochemical, small-molecule microarray, 635 nm fluorescence, primary screen (AID 1081).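 Note: binding of the protein to compounds printed on small-molecule microarray slides.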 The following applies: higher = more signal.
Assay [8] in a line: FRG1 expression reporter modulators in myotubes – cell-based, C2C12 myotubes, firefly/Renilla luciferase, luminescence, FRG1 inhibition for FSHD, primary screen (AID 1084). The note with it: FRG1 promoter luciferase, higher = more signal, called active from +8 up or from −8 down.
The nature of assay [9]: small molecules captured by biotinylated probe aFST – biochemical, small-molecule microarray, fluorescence 635/667, stem cell growth factor project, primary screen (AID 1086).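 Note: score merges 667 nm fluorescence with signal-to-noise of each printed compound spot.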 The note with it: higher = more signal.
Assay [10] in a line: binders of probe aHhip on microarray, primary screen, stem cell growth factor project, biochemical, small-molecule microarray, fluorescence 635/667 (AID 1087).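 Note: score merges spot fluorescence at 667nm with spot signal to noise ratio.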 The note with it: higher = more signal.
In assay [11] the test system is PRMT1 (protein arginine N-methyltransferase 1). Put plainly: small molecules binding arginine methyltransferase PRMT1 – biochemical, small-molecule microarray, 635 nm fluorescence, primary screen (AID 1088).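 Note: binding of Prmt1 protein to compounds spotted on small-molecule microarray slides.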 The note with it: higher = more signal.
A short description of assay [12]: growth effects on S. cerevisiae YJM789 – YJM789 clinical isolate, OD600, 24 h, basal, primary screen (AID 1089).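 Note: growth of clinical yeast isolate S. cerevisiae YJM 789 seeded 1000 cells per well; test concentration not given here.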 The following applies: higher = more signal, called active from +8 up or from −8 down.
Assay [13] can be described thus: S. pombe growth modifiers, basal conditions – strain 972, OD600, 24 h, no modulator, primary screen (AID 1090).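 Note: basal condition with compound alone and no growth modifier present; test concentration not given here.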 The note with it: S. pombe 972 growth, higher = more signal, called active from +8 up or from −8 down.
Assay [14] can be described thus: budding yeast growth modifiers under rapamycin – strain BY4716, OD600, 96 h, primary screen (AID 1091). Note: test concentration not given here. The note with it: S. cerevisiae BY4716 + rapamycin, higher = more signal, called active from +8 up or from −8 down.
For assay [15], the target named is Torsin-1A-interacting protein 2 (Homo sapiens) (UniProt Q8NFQ8). Put plainly: small molecules binding lysate-expressed LULL1 – cell lysate, human LULL1 lysate, 635/667 nm fluorescence, primary screen (AID 1092).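 Note: probe is lysate of COS7 cells overexpressing human LULL1; score merges per-feature 667 nm fluorescence with signal-to-noise.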 The note with it: small-molecule microarray, hLULL1 lysate binding, 635 nm fluorescence; higher = more signal.
Chain of Torsin-1A-interacting protein 2 (Homo sapiens) (Q8NFQ8 whole entry, looked up): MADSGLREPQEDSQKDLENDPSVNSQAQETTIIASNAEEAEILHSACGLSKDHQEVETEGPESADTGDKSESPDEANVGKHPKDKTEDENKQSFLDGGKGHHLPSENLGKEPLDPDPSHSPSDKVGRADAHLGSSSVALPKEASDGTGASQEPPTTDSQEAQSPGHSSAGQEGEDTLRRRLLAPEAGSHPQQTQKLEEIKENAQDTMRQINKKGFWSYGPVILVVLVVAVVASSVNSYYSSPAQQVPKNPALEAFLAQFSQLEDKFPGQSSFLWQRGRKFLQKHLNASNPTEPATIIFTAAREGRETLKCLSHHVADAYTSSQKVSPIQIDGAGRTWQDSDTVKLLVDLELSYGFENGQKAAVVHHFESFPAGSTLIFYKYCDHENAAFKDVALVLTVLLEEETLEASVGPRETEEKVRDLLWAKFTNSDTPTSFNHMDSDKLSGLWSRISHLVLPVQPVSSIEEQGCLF
Assay [16] in a line: optical density change of DRC41 E. coli – strain DRC41, OD650, 24 h, E. coli filamentation project, primary screen (AID 1093).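 Note: MC1000 strain lacking acrAB efflux and sulA so SOS filamentation is blocked; test concentration not given here.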 The following applies: E. coli DRC41 growth, higher = more signal, called active from +8 up or from −8 down.
Assay [17] is described as follows: probe aLefty2 binding to arrayed compounds – biochemical, biotinylated probe, 635/667 nm fluorescence, primary screen (AID 1094).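 Note: score merges spot fluorescence near 667 nm with spot signal-to-noise ratio.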 The note with it: small-molecule microarray, higher = more signal.
The test system of assay [18] is Noggin (protein binding on small-molecule microarray). Put plainly: small molecules binding Noggin protein – biochemical, 635/667 nm fluorescence, primary screen (AID 1095).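 Note: score merges 667 nm feature fluorescence with signal to noise over triplicate slides.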 The following applies: 635 nm fluorescence, higher = more signal.
Assay [19] concerns the target Neurogenic locus notch homolog protein 3 (Homo sapiens) (UniProt Q9UM47). Put plainly: small molecules binding NOTCH3 protein – biochemical, 635/667 nm fluorescence, primary screen (AID 1096). The note with it: small-molecule microarray, 635 nm fluorescence, higher = more signal.
Assay [20] can be described thus: probe aEGFR binding to arrayed compounds – biochemical, biotinylated probe, 635/667 nm fluorescence, primary screen (AID 1097).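 Note: probe is a biotinylated anti-EGFR antibody binding compounds printed on slides; score combines fluorescence near 667 nm and signal to noise of each spot.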 The following applies: small-molecule microarray, higher = more signal.

The structures appear in SMILES notation. The source made the active and inactive calls.

Chain of Neurogenic locus notch homolog protein 3 (Homo sapiens) (Q9UM47 whole entry, looked up): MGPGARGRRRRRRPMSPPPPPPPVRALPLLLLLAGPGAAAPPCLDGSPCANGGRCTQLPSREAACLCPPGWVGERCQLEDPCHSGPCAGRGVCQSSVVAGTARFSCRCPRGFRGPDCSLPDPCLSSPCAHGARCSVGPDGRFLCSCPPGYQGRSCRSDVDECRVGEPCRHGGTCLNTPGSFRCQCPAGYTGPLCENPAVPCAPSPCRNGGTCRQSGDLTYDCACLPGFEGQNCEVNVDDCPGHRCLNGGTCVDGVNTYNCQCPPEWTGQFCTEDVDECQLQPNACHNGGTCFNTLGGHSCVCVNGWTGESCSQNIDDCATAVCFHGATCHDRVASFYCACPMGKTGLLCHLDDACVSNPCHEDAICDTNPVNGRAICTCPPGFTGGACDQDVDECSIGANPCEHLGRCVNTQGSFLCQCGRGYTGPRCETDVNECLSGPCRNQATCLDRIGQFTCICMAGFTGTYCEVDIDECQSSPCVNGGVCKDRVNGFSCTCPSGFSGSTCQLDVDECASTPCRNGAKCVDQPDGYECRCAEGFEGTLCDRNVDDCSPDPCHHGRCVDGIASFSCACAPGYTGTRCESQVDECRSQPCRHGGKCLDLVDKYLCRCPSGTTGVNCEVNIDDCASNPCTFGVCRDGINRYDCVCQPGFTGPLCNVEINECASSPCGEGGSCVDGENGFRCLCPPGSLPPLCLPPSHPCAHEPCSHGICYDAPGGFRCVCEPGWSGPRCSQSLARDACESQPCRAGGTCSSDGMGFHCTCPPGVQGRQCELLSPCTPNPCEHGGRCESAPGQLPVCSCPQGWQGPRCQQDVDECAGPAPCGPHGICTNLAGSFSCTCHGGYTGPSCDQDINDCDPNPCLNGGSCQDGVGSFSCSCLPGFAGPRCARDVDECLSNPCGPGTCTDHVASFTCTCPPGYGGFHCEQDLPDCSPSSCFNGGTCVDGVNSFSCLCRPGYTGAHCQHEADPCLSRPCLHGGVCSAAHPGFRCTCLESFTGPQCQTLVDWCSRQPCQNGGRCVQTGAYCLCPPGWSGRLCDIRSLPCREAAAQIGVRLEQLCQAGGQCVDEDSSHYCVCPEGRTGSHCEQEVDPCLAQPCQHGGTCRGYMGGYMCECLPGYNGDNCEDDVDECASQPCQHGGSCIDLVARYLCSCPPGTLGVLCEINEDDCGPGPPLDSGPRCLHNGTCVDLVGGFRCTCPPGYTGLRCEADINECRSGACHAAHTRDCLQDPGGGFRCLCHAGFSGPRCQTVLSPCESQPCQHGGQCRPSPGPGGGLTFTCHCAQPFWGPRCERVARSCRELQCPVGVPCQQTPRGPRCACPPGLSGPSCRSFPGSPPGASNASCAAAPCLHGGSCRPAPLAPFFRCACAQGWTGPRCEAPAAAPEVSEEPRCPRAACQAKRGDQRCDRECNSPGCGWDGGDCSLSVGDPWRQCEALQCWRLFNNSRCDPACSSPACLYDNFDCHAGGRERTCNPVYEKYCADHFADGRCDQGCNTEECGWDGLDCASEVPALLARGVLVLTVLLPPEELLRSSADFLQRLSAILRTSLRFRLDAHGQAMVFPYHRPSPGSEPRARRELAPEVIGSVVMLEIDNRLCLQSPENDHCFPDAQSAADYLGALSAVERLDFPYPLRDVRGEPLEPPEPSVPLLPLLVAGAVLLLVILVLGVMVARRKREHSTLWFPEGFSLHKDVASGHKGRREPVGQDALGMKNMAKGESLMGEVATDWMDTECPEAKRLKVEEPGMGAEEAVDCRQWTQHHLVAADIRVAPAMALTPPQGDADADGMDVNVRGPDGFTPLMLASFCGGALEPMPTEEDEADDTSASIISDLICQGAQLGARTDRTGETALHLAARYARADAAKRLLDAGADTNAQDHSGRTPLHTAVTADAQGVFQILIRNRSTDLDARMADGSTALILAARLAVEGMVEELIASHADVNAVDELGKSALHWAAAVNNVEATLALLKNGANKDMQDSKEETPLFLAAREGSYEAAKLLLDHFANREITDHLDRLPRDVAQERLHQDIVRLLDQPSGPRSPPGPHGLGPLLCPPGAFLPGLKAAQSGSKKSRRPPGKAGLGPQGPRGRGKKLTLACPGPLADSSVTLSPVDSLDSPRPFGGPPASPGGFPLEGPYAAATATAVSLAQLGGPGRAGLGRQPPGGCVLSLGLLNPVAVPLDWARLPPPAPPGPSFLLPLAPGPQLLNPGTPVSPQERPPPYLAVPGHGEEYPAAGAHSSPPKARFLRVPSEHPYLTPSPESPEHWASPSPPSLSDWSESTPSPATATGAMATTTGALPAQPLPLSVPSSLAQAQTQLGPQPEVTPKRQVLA
Chain of Pro-neuregulin-1, membrane-bound isoform (Homo sapiens) (Q02297 whole entry, looked up, the tested form may be a part, canonical isoform): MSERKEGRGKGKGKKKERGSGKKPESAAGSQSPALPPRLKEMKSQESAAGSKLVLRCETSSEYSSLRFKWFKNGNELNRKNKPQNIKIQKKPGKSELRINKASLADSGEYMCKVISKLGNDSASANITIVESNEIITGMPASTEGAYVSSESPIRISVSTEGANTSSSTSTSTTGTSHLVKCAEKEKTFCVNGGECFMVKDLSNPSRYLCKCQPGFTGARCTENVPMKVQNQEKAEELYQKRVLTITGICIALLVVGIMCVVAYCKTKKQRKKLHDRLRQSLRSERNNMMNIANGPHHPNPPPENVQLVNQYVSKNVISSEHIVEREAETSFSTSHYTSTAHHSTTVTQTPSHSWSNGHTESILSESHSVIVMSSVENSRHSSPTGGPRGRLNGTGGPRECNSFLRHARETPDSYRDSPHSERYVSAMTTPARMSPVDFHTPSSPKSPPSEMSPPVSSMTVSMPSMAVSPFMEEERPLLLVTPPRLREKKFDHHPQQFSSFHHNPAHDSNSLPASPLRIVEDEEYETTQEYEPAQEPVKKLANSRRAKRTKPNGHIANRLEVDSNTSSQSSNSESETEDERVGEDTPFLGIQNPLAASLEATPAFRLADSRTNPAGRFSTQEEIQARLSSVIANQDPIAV

`C=CCC(OC(C)=O)[C@@H]1[C@@H](N(Cc2cccc3ccccc23)C(=O)c2ccc(-c3ccccc3)cc2)c2cc(OCCCO)ccc2N1C(=O)Cc1ccc(OC)cc1` (stereo not given in full): the composite z-score was -0.184 in [1]; 0.419 in [2]; -0.061 in assay [3]; 0.151 in assay [4]; -0.131 in assay [5]; 0.0521 in assay [6]. Further, the composite z-score in [7] was 0.138; in [9], -0.0107; in assay [10], -0.0618; in assay [11] it was 0.341; in [15], 0.792; in [17] it was -0.0491. In addition, the composite z-score in assay [18] was 0.0231; in [19], 0.0343; in assay [20], -0.0415. Moreover, the z-score in [8] is 0.61 (inactive); in assay [12], -0.715 (inactive); in [13] it was -0.445 (inactive); in assay [14], -1.03 (inactive); in assay [16], 0.457 (inactive).

In the case of `C=CCN1C(=O)[C@]2(O[C@H](CCO)[C@@H]([Si](C)(C)c3ccc(OC)cc3)[C@@H]2C)c2cc(N3CCCCC3=O)ccc21`, the composite z-score is -0.5 in assay [1]; 0.897 in assay [2]; -0.0291 in assay [3]; 0.428 in [4]; 1.15 in assay [5]; 1.42 in assay [6]. The composite z-score in assay [7] was 1.24; in assay [9] it was 0.645; in assay [10] it was -0.13; in assay [11], 1.54; in assay [15], 2.37; in [17], -0.106. For the same molecule, the composite z-score was determined as 1.06 in assay [18], 1.14 in assay [19] and 0.048 in [20]. Moreover, the z-score was -3.81 (inactive) in assay [8]; -0.242 (inactive) in assay [12]; 0.413 (inactive) in [13]; 2.23 (inactive) in [14]; 1.27 (inactive) in [16].

With `COC(=O)[C@@]1(Cc2ccc(OC)cc2)[C@H]2c3cc(C(=O)N4CCCC4)n(Cc4ccc(OC)c(OC)c4)c3C[C@H]2CN1C(=O)c1ccccc1`, the composite z-score in assay [1] was 1.65; in assay [2] it was 0.188; in assay [3], 0.636; in assay [4], 0.199; in [5], 1.72; in [6], 2.16. For the same molecule, the composite z-score in assay [7] is 1.07; in assay [9], 1.74; in assay [10] it was 0.319; in assay [11], 0.929; in assay [15], 3.36; in [17] it was 1.2. In addition, the composite z-score in [18] came out at 0.793; in assay [19], 1.11; in [20], 0.889. The z-score in assay [8] was 2.25 (inactive); in assay [12], -0.515 (inactive); in assay [13], 0.835 (inactive); in assay [14] it was 1.18 (inactive); in [16], -0.148 (inactive).

For `COc1ccc(C(=O)O[C@H]2CC[C@]3(C)C4=C(CCC3C2(C)C)[C@]2(C)CC[C@H]([C@H](C)CCCC(C)C)[C@@]2(C)CC4)cc1` (stereo not given in full), the composite z-score was -0.581 in assay [1]; 0.191 in [2]; -0.128 in assay [3]; 0.338 in assay [4]; 0.611 in [5]; 0.133 in [6]. The composite z-score in assay [7] was 0.456; in assay [9] it was 0.18; in assay [10], 0.0749; in [11] it was 0.193; in assay [15], -0.445; in [17], -0.0561. Further, the composite z-score in [18] was 0.546; in [19], 0.947; in assay [20], -0.0828. Further, the z-score in assay [8] is -1.16 (inactive); in assay [12], -0.292 (inactive); in assay [13], -1.52 (inactive); in [14], -0.262 (inactive); in assay [16], 1.71 (inactive).

Turning to `COC(=O)[C@@]1(Cc2ccc(OC)cc2)[C@H]2c3cc(C(=O)N4CCCC4)n(Cc4ccsc4Br)c3C[C@H]2CN1C(=O)c1ccccc1`, the composite z-score in [1] is 0.588; in assay [2], -0.594; in [3], -0.1; in assay [4], 0.188; in assay [5], 1.6; in assay [6], 1.68. Further, the composite z-score is 1.08 in assay [7]; 1.37 in assay [9]; -0.367 in [10]; -0.356 in assay [11]; 2.91 in assay [15]; 0.498 in assay [17]. Also, the composite z-score was -0.0969 in assay [18], 0.855 in [19] and 0.122 in assay [20]. Moreover, the z-score in [8] was 3.4 (inactive); in assay [12], -0.168 (inactive); in assay [13] it was 0.0021 (inactive); in assay [14] it was -0.887 (inactive); in assay [16], -0.29 (inactive).
